Drawing on PubChem BioAssay, this text covers composite z-score and z-score for 5 molecules.

Calls of active or inactive are those of the source.

Experiment [1] in a line: small molecules captured by biotinylated probe aFSTL3 – biochemical, small-molecule microarray, fluorescence 635/667, stem cell growth factor project, primary screen (AID 1064).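 Note: measures binding of the biotinylated anti-FSTL3 antibody to printed compounds.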 Particulars: higher = more signal.
Experiment [2] is described as follows: binders from COS7 lysate, DM2A8 probe, primary screen, torsin A project, cell lysate, small-molecule microarray, fluorescence 635/667 (AID 1065). To be noted: higher = more signal, COS7 lysate expressing mutant human TOR1A.
A short description of experiment [3]: small molecules captured by biotinylated probe aFGF2 – biochemical, small-molecule microarray, fluorescence 635/667, stem cell growth factor project, primary screen (AID 1067).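 Note: measures binding of biotinylated aFGF2 protein to printed compounds on slides; z-score merges feature fluorescence and signal-to-noise across triplicate slides.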 Particulars: higher = more signal.
Experiment [4] can be described thus: small molecules captured by biotinylated probe aFGF10 – biochemical, small-molecule microarray, fluorescence 635/667, stem cell growth factor project, primary screen (AID 1071).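 Note: score merges 667 nm spot intensity and signal to noise from triplicate slides.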 Particulars: higher = more signal.
Experiment [5] addresses Neurogenic locus notch homolog protein 2 (Homo sapiens) (UniProt Q04721). Kind of experiment: small molecules binding Notch2 protein – biochemical, small-molecule microarray, 635 nm fluorescence, stem cell growth factors, primary screen (AID 1073). To be noted: higher = more signal.
In experiment [6] the target is Pro-neuregulin-1, membrane-bound isoform (Homo sapiens) (UniProt Q02297). Kind of experiment: small molecules binding neuregulin-1 protein – biochemical, small-molecule microarray, fluorescence 635/667, psychiatric disease protein project, primary screen (AID 1075).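 Note: score combines 667 nm spot fluorescence with signal to noise.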 Particulars: NRG1 binding, 635 nm fluorescence, higher = more signal.
Experiment [7] deals with Neuregulin-1 EGF-like domain. Kind of experiment: small molecules binding NRG1 EGF domain – biochemical, small-molecule microarray, 635 nm fluorescence, primary screen (AID 1081).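 Note: binding of the protein to compounds printed on small-molecule microarray slides.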 To be noted: higher = more signal.
A short description of experiment [8]: FRG1 expression reporter modulators in myotubes – cell-based, C2C12 myotubes, firefly/Renilla luciferase, luminescence, FRG1 inhibition for FSHD, primary screen (AID 1084). Particulars: FRG1 promoter luciferase, higher = more signal, called active from +8 up or from −8 down.
Experiment [9] can be described thus: small molecules captured by biotinylated probe aFST – biochemical, small-molecule microarray, fluorescence 635/667, stem cell growth factor project, primary screen (AID 1086).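 Note: score merges 667 nm fluorescence with signal-to-noise of each printed compound spot.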 To be noted: higher = more signal.
Experiment [10] can be described thus: binders of probe aHhip on microarray, primary screen, stem cell growth factor project, biochemical, small-molecule microarray, fluorescence 635/667 (AID 1087).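 Note: score merges spot fluorescence at 667nm with spot signal to noise ratio.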 To be noted: higher = more signal.
The subject of experiment [11] is PRMT1 (protein arginine N-methyltransferase 1). Kind of experiment: small molecules binding arginine methyltransferase PRMT1 – biochemical, small-molecule microarray, 635 nm fluorescence, primary screen (AID 1088).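 Note: binding of Prmt1 protein to compounds spotted on small-molecule microarray slides.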 To be noted: higher = more signal.
Experiment [12] in a line: growth effects on S. cerevisiae YJM789 – YJM789 clinical isolate, OD600, 24 h, basal, primary screen (AID 1089).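 Note: growth of clinical yeast isolate S. cerevisiae YJM 789 seeded 1000 cells per well; test concentration not given here.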 Particulars: higher = more signal, called active from +8 up or from −8 down.
Experiment [13] in a line: S. pombe growth modifiers, basal conditions – strain 972, OD600, 24 h, no modulator, primary screen (AID 1090).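 Note: basal condition with compound alone and no growth modifier present; test concentration not given here.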 To be noted: S. pombe 972 growth, higher = more signal, called active from +8 up or from −8 down.
Experiment [14] is described as follows: budding yeast growth modifiers under rapamycin – strain BY4716, OD600, 96 h, primary screen (AID 1091). Note: test concentration not given here. To be noted: S. cerevisiae BY4716 + rapamycin, higher = more signal, called active from +8 up or from −8 down.
The target in experiment [15] is Torsin-1A-interacting protein 2 (Homo sapiens) (UniProt Q8NFQ8). Kind of experiment: small molecules binding lysate-expressed LULL1 – cell lysate, human LULL1 lysate, 635/667 nm fluorescence, primary screen (AID 1092).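 Note: score merges per-feature 667 nm fluorescence with signal-to-noise.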 Particulars: small-molecule microarray, hLULL1 lysate binding, 635 nm fluorescence; higher = more signal.
Experiment [16] can be described thus: optical density change of DRC41 E. coli – strain DRC41, OD650, 24 h, E. coli filamentation project, primary screen (AID 1093).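 Note: MC1000 strain lacking acrAB efflux and sulA so SOS filamentation is blocked; test concentration not given here.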 Particulars: E. coli DRC41 growth, higher = more signal, called active from +8 up or from −8 down.
The nature of experiment [17]: probe aLefty2 binding to arrayed compounds – biochemical, biotinylated probe, 635/667 nm fluorescence, primary screen (AID 1094).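 Note: score merges spot fluorescence near 667 nm with spot signal-to-noise ratio.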 To be noted: small-molecule microarray, higher = more signal.
In experiment [18] the test system is Noggin (protein binding on small-molecule microarray). Nature of the experiment: small molecules binding Noggin protein – biochemical, 635/667 nm fluorescence, primary screen (AID 1095).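 Note: score merges 667 nm feature fluorescence with signal to noise over triplicate slides.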 To be noted: 635 nm fluorescence, higher = more signal.
Experiment [19] has as its target Neurogenic locus notch homolog protein 3 (Homo sapiens) (UniProt Q9UM47). Nature of the experiment: small molecules binding NOTCH3 protein – biochemical, 635/667 nm fluorescence, primary screen (AID 1096). To be noted: small-molecule microarray, 635 nm fluorescence, higher = more signal.
The nature of experiment [20]: probe aEGFR binding to arrayed compounds – biochemical, biotinylated probe, 635/667 nm fluorescence, primary screen (AID 1097).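 Note: probe is a biotinylated anti-EGFR antibody binding compounds printed on slides; score combines fluorescence near 667 nm and signal to noise of each spot.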 To be noted: small-molecule microarray, higher = more signal.

Neurogenic locus notch homolog protein 2 (Homo sapiens), sequence (Q04721 whole entry, looked up, canonical isoform): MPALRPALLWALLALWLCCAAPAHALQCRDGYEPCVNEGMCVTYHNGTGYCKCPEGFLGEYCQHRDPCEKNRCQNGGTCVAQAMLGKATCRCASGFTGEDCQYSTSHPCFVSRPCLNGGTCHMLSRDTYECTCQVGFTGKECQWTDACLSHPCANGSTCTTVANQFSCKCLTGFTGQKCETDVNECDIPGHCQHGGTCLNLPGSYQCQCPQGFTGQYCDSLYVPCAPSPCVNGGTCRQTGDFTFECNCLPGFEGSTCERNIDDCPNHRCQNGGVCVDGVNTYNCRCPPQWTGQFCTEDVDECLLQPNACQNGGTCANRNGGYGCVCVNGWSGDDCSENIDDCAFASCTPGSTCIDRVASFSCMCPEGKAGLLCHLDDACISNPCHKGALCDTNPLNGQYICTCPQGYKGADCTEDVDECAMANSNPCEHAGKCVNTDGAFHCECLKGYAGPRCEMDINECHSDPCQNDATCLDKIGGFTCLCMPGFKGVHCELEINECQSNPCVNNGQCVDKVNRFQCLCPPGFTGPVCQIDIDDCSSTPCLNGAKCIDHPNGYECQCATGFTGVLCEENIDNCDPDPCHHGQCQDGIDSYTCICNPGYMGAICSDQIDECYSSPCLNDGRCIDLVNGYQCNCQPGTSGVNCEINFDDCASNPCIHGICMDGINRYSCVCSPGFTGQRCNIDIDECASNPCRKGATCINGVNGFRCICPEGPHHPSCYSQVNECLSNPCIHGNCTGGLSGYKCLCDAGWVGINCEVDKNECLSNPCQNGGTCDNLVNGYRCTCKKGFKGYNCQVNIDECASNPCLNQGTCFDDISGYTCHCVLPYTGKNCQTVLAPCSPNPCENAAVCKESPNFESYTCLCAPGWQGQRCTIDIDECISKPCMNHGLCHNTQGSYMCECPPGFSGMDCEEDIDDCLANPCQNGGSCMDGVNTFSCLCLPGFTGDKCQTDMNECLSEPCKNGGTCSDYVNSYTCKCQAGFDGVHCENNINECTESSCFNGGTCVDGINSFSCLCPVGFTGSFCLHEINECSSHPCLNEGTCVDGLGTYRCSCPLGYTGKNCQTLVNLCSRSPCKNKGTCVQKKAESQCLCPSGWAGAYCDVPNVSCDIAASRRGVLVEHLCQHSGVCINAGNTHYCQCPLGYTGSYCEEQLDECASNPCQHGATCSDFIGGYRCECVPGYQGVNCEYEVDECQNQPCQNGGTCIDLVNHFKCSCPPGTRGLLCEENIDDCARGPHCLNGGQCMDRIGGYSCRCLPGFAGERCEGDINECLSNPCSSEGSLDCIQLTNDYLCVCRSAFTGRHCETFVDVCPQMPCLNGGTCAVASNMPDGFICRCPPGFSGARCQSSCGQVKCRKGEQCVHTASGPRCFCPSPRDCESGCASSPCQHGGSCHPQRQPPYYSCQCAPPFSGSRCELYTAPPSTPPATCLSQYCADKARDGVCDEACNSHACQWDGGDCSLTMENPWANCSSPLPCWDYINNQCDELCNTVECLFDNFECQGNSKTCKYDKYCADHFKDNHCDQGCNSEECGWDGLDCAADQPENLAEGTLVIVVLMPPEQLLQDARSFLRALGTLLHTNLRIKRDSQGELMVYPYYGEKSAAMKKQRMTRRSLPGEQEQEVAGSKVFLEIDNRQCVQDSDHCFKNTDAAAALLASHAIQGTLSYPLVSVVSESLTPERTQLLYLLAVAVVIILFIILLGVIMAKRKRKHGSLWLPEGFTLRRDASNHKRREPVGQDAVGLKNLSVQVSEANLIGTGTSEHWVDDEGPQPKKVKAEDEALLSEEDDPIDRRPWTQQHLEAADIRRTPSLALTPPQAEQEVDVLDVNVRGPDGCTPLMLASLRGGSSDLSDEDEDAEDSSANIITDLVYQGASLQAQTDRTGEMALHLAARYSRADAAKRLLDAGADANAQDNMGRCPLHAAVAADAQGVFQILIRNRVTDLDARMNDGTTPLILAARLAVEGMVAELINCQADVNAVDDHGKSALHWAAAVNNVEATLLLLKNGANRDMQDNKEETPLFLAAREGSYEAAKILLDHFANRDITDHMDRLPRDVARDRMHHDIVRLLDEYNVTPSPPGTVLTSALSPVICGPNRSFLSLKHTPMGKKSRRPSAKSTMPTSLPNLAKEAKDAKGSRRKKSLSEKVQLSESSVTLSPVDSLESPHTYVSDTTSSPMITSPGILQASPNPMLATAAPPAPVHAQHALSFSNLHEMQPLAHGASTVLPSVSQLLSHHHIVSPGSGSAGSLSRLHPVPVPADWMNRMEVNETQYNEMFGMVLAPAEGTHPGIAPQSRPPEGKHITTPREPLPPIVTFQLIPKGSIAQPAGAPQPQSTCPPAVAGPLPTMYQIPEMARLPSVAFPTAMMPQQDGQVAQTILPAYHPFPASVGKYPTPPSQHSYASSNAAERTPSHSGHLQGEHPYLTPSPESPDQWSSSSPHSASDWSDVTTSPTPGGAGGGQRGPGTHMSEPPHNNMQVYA
Torsin-1A-interacting protein 2 (Homo sapiens), sequence (Q8NFQ8 whole entry, looked up): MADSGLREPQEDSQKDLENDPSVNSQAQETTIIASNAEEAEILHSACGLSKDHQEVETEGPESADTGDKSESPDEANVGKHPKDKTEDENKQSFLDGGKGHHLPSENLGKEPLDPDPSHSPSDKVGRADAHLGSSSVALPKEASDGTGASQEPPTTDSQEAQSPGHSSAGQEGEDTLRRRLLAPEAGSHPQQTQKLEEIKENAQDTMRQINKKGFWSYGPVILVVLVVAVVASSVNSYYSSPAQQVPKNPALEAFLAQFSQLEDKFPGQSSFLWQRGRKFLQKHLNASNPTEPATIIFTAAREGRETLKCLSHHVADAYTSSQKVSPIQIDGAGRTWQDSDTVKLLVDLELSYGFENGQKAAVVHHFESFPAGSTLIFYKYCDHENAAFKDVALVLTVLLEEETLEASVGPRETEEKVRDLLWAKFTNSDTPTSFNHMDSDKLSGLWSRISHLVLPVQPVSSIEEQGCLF
Pro-neuregulin-1, membrane-bound isoform (Homo sapiens), sequence (Q02297 whole entry, looked up, the tested form may be a part, canonical isoform): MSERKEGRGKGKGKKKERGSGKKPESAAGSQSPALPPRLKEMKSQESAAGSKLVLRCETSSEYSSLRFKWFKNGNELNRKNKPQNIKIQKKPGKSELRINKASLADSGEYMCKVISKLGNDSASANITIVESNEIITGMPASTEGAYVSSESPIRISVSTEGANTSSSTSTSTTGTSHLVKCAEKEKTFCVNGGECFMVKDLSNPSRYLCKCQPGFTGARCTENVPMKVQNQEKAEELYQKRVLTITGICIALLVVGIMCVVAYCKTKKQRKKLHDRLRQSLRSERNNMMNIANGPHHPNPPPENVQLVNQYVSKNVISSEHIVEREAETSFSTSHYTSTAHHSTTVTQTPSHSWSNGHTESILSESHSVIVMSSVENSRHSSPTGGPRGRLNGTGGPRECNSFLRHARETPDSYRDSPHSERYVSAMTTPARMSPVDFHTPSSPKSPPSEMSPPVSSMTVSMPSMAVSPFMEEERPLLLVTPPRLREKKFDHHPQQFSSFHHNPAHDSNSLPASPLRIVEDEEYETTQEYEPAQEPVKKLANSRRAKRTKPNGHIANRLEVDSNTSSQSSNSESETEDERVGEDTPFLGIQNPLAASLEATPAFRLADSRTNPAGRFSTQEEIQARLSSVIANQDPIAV

With `O=C(N1CCCCC1)[C@]1(Cc2ccccc2)N=C(c2ccc(OCCCO)cc2)O[C@@H]1c1ccccc1`, the composite z-score in experiment [1] was 0.542; in experiment [2], 0.0149; in [3] it was -0.0183; in [4] it was 0.541; in [5] it was 1.51; in [6], 1.03. In addition, the composite z-score in experiment [7] was determined as 0.884; in experiment [9] it was 0.979; in experiment [10], 0.289; in experiment [11] it was 1.28; in [15], 2.84; in experiment [17], 0.18. The values for the composite z-score in experiment [18], in experiment [19] and in experiment [20] were -0.281, 0.586 and 0.303, respectively. Besides, the z-score in experiment [8] was -0.636 (inactive); in experiment [12], -0.425 (inactive); in [13], -1.52 (inactive); in experiment [14] it was 3.64 (inactive); in experiment [16], -0.331 (inactive).
For the molecule `CCS[C@H]1[C@@H](C(=O)O)[C@H](c2ccc(C)cc2)N(S(=O)(=O)c2ccc(C)cc2)[C@@H]1CC`, the composite z-score in [1] is -0.21; in experiment [2], -0.0564; in experiment [3], 0.0288; in experiment [4] it was 1.1; in [5], 1.36; in experiment [6], 1.84. Also, the composite z-score in experiment [7] is 1.36; in [9], 1.56; in experiment [10], 0.201; in experiment [11], 0.811; in experiment [15], 3.26; in experiment [17], 0.105. For the same molecule, the composite z-score is -0.0193 in experiment [18], 1.11 in experiment [19] and -0.0563 in [20]. Besides, the z-score was -3.15 (inactive) in experiment [8]; -0.406 (inactive) in experiment [12]; 0.588 (inactive) in [13]; -0.0003 (inactive) in [14]; 0.401 (inactive) in experiment [16].
As to `COc1ccc(C(O)C2C=CC3C(=O)N(Cc4ccccc4)C(=O)C3N2n2cnnc2)cc1OCc1ccccc1` (stereo not given), the composite z-score in experiment [1] is -0.0405; in experiment [2], -0.209; in experiment [3], -0.0996; in experiment [4], 0.193; in experiment [5], -0.0176; in [6] it was 0.834. The composite z-score in [7] is 0.613; in experiment [9], 0.777; in [10], -0.0296; in experiment [11], 0.953; in [15] it was 2.59; in [17], 0.114. Moreover, the composite z-score in [18] was 0.0181; in [19] it was 0.331; in [20], -0.0512. For the same molecule, the z-score in experiment [8] is 0.364 (inactive); in experiment [12], -1.56 (inactive); in experiment [13] it was 0.0901 (inactive); in experiment [14], -0.62 (inactive); in experiment [16] it was 1.69 (inactive).
Regarding `COc1ccc(C(=O)Nc2ccc(CN3C(=O)[C@]4(O[C@H](CCO)[C@@H]([Si](C)(C)c5ccc(OC)cc5)[C@@H]4C)c4ccccc43)cc2)cc1`, the composite z-score in [1] was -0.329; in [2], 0.0876; in experiment [3] it was -0.087; in experiment [4], 0.245; in experiment [5], 0.561; in [6], 0.77. The composite z-score in experiment [7] came to 0.836; in experiment [9] it was 0.305; in experiment [10], 0.432; in experiment [11] it was 1.47; in [15] it was 2.17; in experiment [17] it was 0.0412. Further, the composite z-score in experiment [18] was 0.827; in [19], 1.13; in [20], -0.183. Also, the z-score was -4.05 (inactive) in experiment [8]; -0.0534 (inactive) in [12]; -12.2 (active) in [13]; 1.62 (inactive) in [14]; -0.324 (inactive) in [16].
`CC(C)N1C(=O)[C@@]2(Cc3ccccc31)c1ccccc1C(=O)N(Cc1ccccc1Cl)[C@H]2c1ccc(CO)cc1`: the composite z-score in experiment [1] is -0.0423; in [2], -0.149; in experiment [3] it was -0.177; in experiment [4], -0.272; in experiment [5], -0.791; in experiment [6], -0.371. Further, the composite z-score in experiment [7] was 0.0118; in experiment [9] it was -0.377; in experiment [10], -0.319; in [11] it was 0.477; in experiment [15], -0.203; in experiment [17] it was -0.153. Further, the results for the composite z-score in experiment [18], in [19] and in [20] were -0.665, -0.942 and -0.152, respectively. Moreover, the z-score is -0.426 (inactive) in [8]; -1.05 (inactive) in experiment [12]; -1.17 (inactive) in [13]; -2.86 (inactive) in experiment [14]; -1.25 (inactive) in [16].
